Experimental findings from the supplement of paper PMC8371130 are described below.

Counter-ions that a name gives are not always drawn.

For one test, the system named is HL-1. Briefly: relative cell viability (CellTiter-Glo) vs DMSO control (% of DMSO control); higher = more viable cells. The following applies: oxygen condition: hypoxia 48 h (1% O2) + reoxygenation 24 h; 1000 nM. The method, boiled down: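 HL-1 mouse atrial cardiomyocytes were plated in 384-well plates at 1000 cells per well together with compounds at 40, 200, 1000 or 5000 nM in 0.01% DMSO. One day later, cells went to a hypoxic workstation (1% O2) for 48 h, then were reoxygenated for 24 h in a normal incubator, or stayed in normoxia for the same time. Cell viability was read by CellTiter-Glo luminescence and normalised to vehicle-treated control cells.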
With `CCC(C)n1ncn(-c2ccc(N3CCN(c4ccc(OCC5COC(Cn6cncn6)(c6ccc(Cl)cc6Cl)O5)cc4)CC3)cc2)c1=O` (configuration not stated) [Itraconazole], the relative cell viability is 100. In the case of `NC(=O)c1ncn([C@@H]2O[C@H](CO)[C@@H](O)[C@H]2O)c1O` [Mizoribine], the relative cell viability was 115. The same measure, in the same setting: as for `COc1cc(OC)c(C(=O)CCCN2CCCC2)c(OC)c1` [Buflomedil HCl], the figure is 100; as for `COc1ccc2cc1Oc1ccc(cc1)C[C@H]1c3c(cc4c(c3Oc3cc5c(cc3OC)CCN(C)[C@@H]5C2)OCO4)CCN1C` [Cepharanthine], 87.

Still in this test, the particulars now being: oxygen condition: hypoxia 48 h (1% O2) + reoxygenation 24 h; 5000 nM.
Consider `CN(C)CCOC(C)(c1ccccc1)c1ccccn1` (configuration not stated) [Doxylamine Succinate], for which the relative cell viability worked out at 109. On the same count and under the same terms, as for `CC(C[N+](C)(C)C)OC(N)=O` (configuration not stated) [Bethanechol chloride], the figure is 86.9; as for `CC(C)NC[C@H](O)COc1ccc(CCOCC2CC2)cc1` [Levobetaxolol HCl], 115; as for `CNC[C@H](O)c1cccc(O)c1` [Phenylephrine HCl], 109. Regarding `CC1(C)O[C@@H]2[C@@H](CO[C@@]3(COS(N)(=O)=O)OC(C)(C)O[C@@H]23)O1` [Topiramate], the relative cell viability is 100. The same measure, in the same setting: under `O=C1c2cccc3c2[C@H](CCC3)CN1[C@@H]1CN2CCC1CC2` [Palonosetron HCl] stands 97. On the same count and under the same terms, under `NS(=O)(=O)c1cc2c(cc1Cl)N=CNS2(=O)=O` [Chlorothiazide] stands 111; under `Nc1ncn([C@@H]2O[C@H](CO)[C@@H](O)[C@H]2O)c(=O)n1` [Azacitidine], 83; under `O=C(O)Cc1cc(I)c(Oc2ccc(O)c(I)c2)c(I)c1` [Tiratricol], 119. On to `Cc1onc(-c2ccccc2)c1C(=O)N[C@@H]1C(=O)N2[C@@H]1SC(C)(C)[C@@H]2C(=O)O` [Oxacillin sodium monohydrate], for which the relative cell viability is 110.

For `N[C@@H](Cc1cc(I)c(Oc2cc(I)c(O)c(I)c2)c(I)c1)C(=O)O` [L-Thyroxine], the relative cell viability is 110. Consider `COc1ccc(Cl)cc1C(=O)NCCc1ccc(S(=O)(=O)NC(=O)NC2CCCCC2)cc1` [Glyburide], for which the relative cell viability is 104. Same read-out and setting: as for `COC(=O)C1=C(C)NC(C)=C(C(=O)OC(C)C)C1c1cccc2nonc12` (configuration not stated) [Isradipine], the figure is 104. Still for that read-out and setting: as for `CN(C)CCN(Cc1ccccc1)c1ccccn1` [Tripelennamine HCl], the figure is 103; as for `CN1CCCCC1CCN1c2ccccc2Sc2ccc([S+](C)[O-])cc21` (configuration not stated) [Mesoridazine Besylate], 113. On the same count and under the same terms, under `N[C@@H](Cc1ccc(O)c(O)c1)C(=O)O` [Levodopa] stands 110; under `CNCC[C@H](Oc1cccc2ccccc12)c1cccs1` [Duloxetine HCl], 92.8; under `CCCNC(C)C(=O)Nc1c(C)csc1C(=O)OC` (configuration not stated) [Articaine HCl], 105. In the case of `CCOc1nc2cccc(C(=O)O)c2n1Cc1ccc(-c2ccccc2-c2nnn[nH]2)cc1` [Candesartan], the relative cell viability was determined as 109. As to `COc1ccc(-c2nc3cc(C4=NNC(=O)CC4C)ccc3[nH]2)cc1` (configuration not stated) [Pimobendan], the relative cell viability came out at 109. Still for that read-out and setting: as for `CCCN[C@H]1CCc2nc(N)sc2C1` [Pramipexole dihydrochloride monohydrate], the figure is 107; as for `CCN(CC)C(=S)SSC(=S)N(CC)CC` [Disulfiram], 4.57. The same measure, in the same setting: under `CN[C@H](CC(C)C)C(=O)N[C@H]1C(=O)N[C@@H](CC(N)=O)C(=O)N[C@H]2C(=O)N[C@H]3C(=O)N[C@H](C(=O)N[C@H](C(=O)O)c4cc(O)cc(O)c4-c4cc3ccc4O)[C@H](O)c3ccc(c(Cl)c3)Oc3cc2cc(c3O[C@@H]2O[C@H](CO)[C@@H](O)[C@H](O)[C@H]2O[C@H]2C[C@](C)(N)[C@H](O)[C@H](C)O2)Oc2ccc(cc2Cl)[C@H]1O` [Vancomycin HCl] stands 114; under `COC(=O)[C@H](c1ccccc1Cl)N1CCc2sccc2C1` [Clopidogrel], 111.

With `CN(CCOc1ccc(NS(C)(=O)=O)cc1)CCc1ccc(NS(C)(=O)=O)cc1` [Dofetilide], the relative cell viability came out at 112. As for `COC(=O)N[C@H](C(=O)N[C@@H](Cc1ccccc1)[C@@H](O)CN(Cc1ccc(-c2ccccn2)cc1)NC(=O)[C@@H](NC(=O)OC)C(C)(C)C)C(C)(C)C` [Atazanavir sulfate], the relative cell viability came out at 108. Turning to `CN(C)CCc1c[nH]c2ccc(Cn3cncn3)cc12` [Rizatriptan Benzoate], the relative cell viability is 107. The same measure, in the same setting: as for `CC=CC1=C(C(=O)O)N2C(=O)[C@@H](NC(=O)[C@H](N)c3ccc(O)cc3)[C@H]2SC1` [Cefprozil hydrate], the figure is 104; as for `NC(=O)CC[C@H](N)C(=O)O` [L-Glutamine], 105; as for `CCOC(=O)[C@H](CCc1ccccc1)N[C@@H](C)C(=O)N1[C@H](C(=O)O)C[C@@H]2CCC[C@@H]21` [Ramipril], 123. Same read-out and setting: as for `CN(C)CCCN1c2ccccc2Sc2ccc(C(F)(F)F)cc21` [Triflupromazine HCl], the figure is 106; as for `OC(CCN1CCCCC1)(c1ccccc1)C1CC2C=CC1C2` (configuration not stated) [Biperiden HCl], 108; as for `CC(=O)Oc1ccccc1C(=O)O` [Aspirin], 110. On the same count and under the same terms, as for `COc1ccccc1OCC(O)COC(N)=O` (configuration not stated) [Methocarbamol], the figure is 119. Regarding `CCC(C)n1ncn(-c2ccc(N3CCN(c4ccc(OCC5COC(Cn6cncn6)(c6ccc(Cl)cc6Cl)O5)cc4)CC3)cc2)c1=O` (configuration not stated) [Itraconazole], the relative cell viability amounted to 108.

For `NC(=O)c1ncn([C@@H]2O[C@H](CO)[C@@H](O)[C@H]2O)c1O` [Mizoribine], the relative cell viability was 108.

As for `COc1cc(OC)c(C(=O)CCCN2CCCC2)c(OC)c1` [Buflomedil HCl], the relative cell viability came out at 114. Same read-out and setting: under `COc1ccc2cc1Oc1ccc(cc1)C[C@H]1c3c(cc4c(c3Oc3cc5c(cc3OC)CCN(C)[C@@H]5C2)OCO4)CCN1C` [Cepharanthine] stands 49.8.
